The campaign covered roughly 200,000 compounds. About 15 (0.007%) were called active. No stated cut-off is given here; in the data, active means displacement above about 50%; inactive means the rest. For the sample, actives were picked, then their nearest neighbours and some compounds at random.

The target of this test is E3 ubiquitin-protein ligase XIAP (Homo sapiens) (UniProt P98170). Put plainly: XIAP antagonists, biochemical, IAP family, fluorescence polarization (AID 1018). The conditions noted are these: XIAP BIR domain, fluorescence polarization peptide displacement; at 20 µM; active compounds read high. A general note: In fluorescence polarisation assays a small probe gives low polarisation when free and higher when bound to something large.
Chain of E3 ubiquitin-protein ligase XIAP (Homo sapiens) (P98170 whole entry, looked up, the tested form may be a part): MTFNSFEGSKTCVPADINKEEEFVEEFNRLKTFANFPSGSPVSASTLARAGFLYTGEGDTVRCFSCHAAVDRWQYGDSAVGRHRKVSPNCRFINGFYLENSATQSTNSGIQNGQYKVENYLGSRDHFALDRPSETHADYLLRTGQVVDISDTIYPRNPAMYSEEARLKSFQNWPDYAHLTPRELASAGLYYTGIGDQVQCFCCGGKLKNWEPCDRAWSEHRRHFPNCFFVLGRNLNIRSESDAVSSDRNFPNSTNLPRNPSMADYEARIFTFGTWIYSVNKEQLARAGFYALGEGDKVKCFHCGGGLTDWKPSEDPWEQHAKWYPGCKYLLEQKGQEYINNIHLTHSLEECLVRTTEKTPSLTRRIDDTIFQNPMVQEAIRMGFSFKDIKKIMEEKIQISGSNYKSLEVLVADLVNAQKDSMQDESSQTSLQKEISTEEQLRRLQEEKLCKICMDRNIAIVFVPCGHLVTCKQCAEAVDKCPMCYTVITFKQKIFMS
For `O=C(CNC(=O)c1ccc(N2C(=O)c3ccccc3C2=O)cc1)OCC(=O)c1ccc(Cl)cc1`, the displacement was 77.6% (active).

As to `C=C(C)C1Cc2c(C)nn(-c3cccc4ccccc34)c2C1` (stereo not given), the displacement is -4.8% (inactive). For `Cc1onc(-c2c(F)cccc2Cl)c1C(=O)N1CCc2ccccc2C1` the value was -8.4% (inactive). Then `O=C(CN1CCOCC1)N1CCN(S(=O)(=O)c2ccccc2)C1c1ccccc1` (stereo not given), with -3.4% (inactive). For `CCc1ccc(C(=O)COC(=O)CNC(=O)c2ccc(N3C(=O)c4ccccc4C3=O)cc2)cc1` the value was -2.7% (inactive); for `Cc1nn(CCC#N)c2[nH]c(=O)cc(C(F)(F)F)c12`, -4.9% (inactive).

On to `CC(=O)c1cc(-c2ccccc2)n(CC(=O)Nc2cc(C)cc(C)c2)c1C`, for which the displacement was -1% (inactive). Consider `O=C(O)/C=C\C(=O)NCc1cccnc1`, for which the displacement is -9.2% (inactive).

Consider `CC(=O)C1C(c2cccc(F)c2)NC(=O)NC1(O)C(F)(F)F` (stereo not given), for which the displacement was 0% (inactive). Then `CCCNC(=O)C12CCC(C)(c3nc4cc(C)c(C)cc4nc31)C2(C)C` (stereo not given), with -3% (inactive); and `O=c1[nH]c2cc3c(cc2cc1CN(Cc1cccnc1)C(=S)NCc1ccco1)OCO3`, with -8.9% (inactive); and `CCOC(=O)Nc1ccc(OC)cc1S(=O)(=O)N1CCCCC1`, with -2.5% (inactive). As for `CCOC(=O)c1ccc(NC(=S)NCCCN2CCCCC2)cc1`, the displacement was -4.4% (inactive). `CC(C)Cn1c2c(c(O)c(C(=O)Nc3ccc(F)cc3)c1=O)CCCC2`: the displacement was 0.5% (inactive). For `C#CCOCCOCCOCCNc1nc(N2CCN(C(=O)[C@H](CCCCN)n3cc([C@@H](N)C(C)CC)nn3)CC2)nc(N2CCN(C(=O)[C@H](CCCCN)n3cc([C@@H](N)CO)nn3)CC2)n1` (stereo not given in full) the value was 3.3% (inactive); for `COc1cccc(-c2cc(C(=O)NCCCn3ccnc3)c3ccccc3n2)c1`, -3% (inactive). Then `COc1ccc(CN2C(=O)c3cccnc3C2Nc2cc(Cl)ccc2OC)cc1` (stereo not given), with 63.8% (active); and `CCOC(=O)C1(CC2CC2)CCN(S(=O)(=O)/C=C/c2ccccc2)CC1`, with -6.8% (inactive); and `CC(=O)OCCNc1cc(N2CCN(C)CC2)c2noc3c2c1C(=O)c1ccccc1-3`, with -1.6% (inactive). Regarding `CCC(Oc1ccccc1)C(=O)N1CC(C)CC(C)C1` (stereo not given), the displacement is 2.4% (inactive). For `CC(=O)COc1cc(C)cc2oc(=O)c(C)c(C)c12` the value was 61.1% (active); for `CS(=O)(=O)N(CC(=O)Nc1ccc2c(c1)OCO2)c1ccccc1`, 0.9% (inactive); for `CCN(CC)CCNC(=O)/C(=C/c1cn(CC)c2ccccc12)NC(=O)c1cc(OC)c(OC)c(OC)c1`, -5.1% (inactive). For `COc1ccc(NC(=O)CSc2nnc(NC(=O)c3ccccc3C(=O)O)s2)cc1` the value was -4.3% (inactive); for `CN(C)S(=O)(=O)c1ccc(C(=O)Nc2ccnn2C2CCCCC2)cc1`, -3.3% (inactive); for `COCCNC(=O)CCSCc1ccccc1F`, -1.3% (inactive). With `O=C(Cn1c(=O)oc2cc(S(=O)(=O)N3CCCCC3)ccc21)N1CCc2ccccc2C1`, the displacement is -5.2% (inactive). For `Cc1ccc(Cn2nnc3c(=O)[nH]c(C4CCN(S(=O)(=O)c5ccccc5)CC4)nc32)cc1` the value was -5.4% (inactive); for `CC(=O)Nc1cccc(NC(=O)Nc2cccc(Cl)c2C)c1`, -2.6% (inactive). Then `CCOC(=O)C(=O)Nc1cc(Cl)ccc1C`, with -10.6% (inactive); and `Fc1cccc(Cn2cc(C(=S)N3CCOCC3)c3ccccc32)c1`, with -4.3% (inactive); and `Cc1cccc2cc(COC(=O)C(C)C)c(=O)[nH]c12`, with -4.3% (inactive).

As to `Cc1ccc(C2NC(=O)NC3=C2CCc2ccccc23)cc1` (stereo not given), the displacement was -5.1% (inactive).

As to `Cc1ccccc1NC(=O)Cc1c(O)c2ccccc2[nH]c1=O`, the displacement is -1.1% (inactive). Regarding `CCN(CC)CCN(C(=O)c1c(F)cccc1F)c1nc2cc(C)cc(C)c2s1`, the displacement is -3.6% (inactive). Then `O=C1c2ccccc2-c2onc3ccc(NCCCn4ccnc4)c1c23`, with 70.1% (active); and `CC1CN(CC(O)COC(c2ccccc2)c2ccccc2)CC(C)O1` (stereo not given), with -4.7% (inactive); and `O=C1c2ccccc2-c2onc3ccc(N4CCCC4)c1c23`, with -14.9% (inactive). Then `CC(/C=C1\SC(=S)N(NC(=O)c2ccccc2C)C1=O)=C\c1ccccc1`, with -1.8% (inactive); and `O=C(NCCCO)c1ccc(CSc2nc3ccccc3[nH]2)cc1`, with -4% (inactive). For `O=C(COC(=O)CCc1nc2ccccc2s1)Nc1cccc(S(=O)(=O)N2CCOCC2)c1` the value was -5.8% (inactive); for `O=C1c2ccccc2-c2onc3ccc(NCc4ccco4)c1c23`, 76.4% (inactive). On to `Cc1c(N)cccc1-n1cnnn1`, for which the displacement was -4% (inactive). `Fc1cccc(CSc2nc3ccncc3[nH]2)c1`: the displacement is -5.3% (inactive).

Consider `CCOC(=O)c1c(-c2ccc(C)o2)csc1NC(=O)CSc1nnnn1-c1ccccc1`, for which the displacement is -8.2% (inactive). For `CCCOC(=O)/C(=C\C=C\c1ccco1)NC(=O)c1ccccc1` the value was -0.1% (inactive); for `COc1ccc(C(=O)NC(=S)N2CC(C)OC(C)C2)cc1OC` (stereo not given), -1.8% (inactive). For the compound `CC1(C)NC(C)(C)c2nonc2/C1=N\O`, the displacement was -3.8% (inactive). With `O=C(Nc1nnc(Cc2ccc(Cl)cc2)s1)C1CCCO1` (stereo not given), the displacement is -3.9% (inactive). Then `Cc1ccc(C)c2[nH]c(=O)c(CN(Cc3ccco3)C(=S)NCC3CCCO3)cc12` (stereo not given), with 0.3% (inactive); and `COc1ccc(CN2C(=O)c3cccnc3C2Nc2cc(Cl)c(OC)cc2OC)cc1` (stereo not given), with 9.6% (inactive); and `Cc1cc(F)ccc1N1CCC(N2CCN(C(C)C)C(CCO)C2)CC1` (stereo not given), with -1.1% (inactive).

As to `CCOC(=O)CSC(=S)NC(=O)c1ccc(OC)cc1`, the displacement is -1.6% (inactive). For `COc1ccc(/C(O)=C2/C(=O)C(=O)N(CCN(C)C)C2c2cccnc2)cc1OC` (stereo not given) the value was -8.8% (inactive); for `COc1ccc(N(CC(=O)NCCSC2CCCCC2)S(C)(=O)=O)c(OC)c1`, -4.6% (inactive).

Source of the values: PubChem BioAssay AID1018 (Sanford-Burnham Center for Chemical Genomics, 2008).
